The values below come from PubChem BioAssay (Tox21).

Several values for one entry are separate records, joined by “and”; a condition that tells them apart may be missing. Identical values can stand only once. Inconclusive results are not listed. The source holds several records for some structures; these can differ, active in one and inactive in another. Activity calls are given as the source filed them. Unless noted, the call rests on the fitted dose curve; in most records, active means well fitted curve in the direction sought with a large enough effect in the repeat runs; inconclusive means weak or mixed curves; inactive means no such curve, though single readings can be large; an effect the other way counts as inactive or inconclusive.

The target of test [1] is Retinoic acid receptor RXR-alpha (Homo sapiens) (UniProt P19793). Put plainly: qHTS assay to identify small molecule agonists of the RXR signaling pathway (AID 1159527; calls by dose curve; further: nearly all actives have a fitted effect of over 35% in size; further: potency means the concentration at half of the fitted maximal effect). The method in brief:
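GeneBLAzer RXR-alpha-UAS-bla HEK 293T cells in medium with 2% charcoal-stripped FBS, pre-incubated 5 hr at 37 C, then exposed to compounds 16 hr. Beta-lactamase reporter read by FRET substrate, 2 hr room temperature, 460/530 nm emission.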
(In general: Quantitative high-throughput screening tests each substance at several concentrations.)

The nature of test [2]: qHTS assay to identify small molecule agonists of the RXR signaling pathway - cell viability counter screen (AID 1159529). Further: series mostly up to about 77 µM; nearly all actives have a fitted effect of over 50% in size. The method in brief:
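RXR-alpha-UAS-bla HEK 293T cells in medium with 2% charcoal-stripped FBS were preincubated 5 hr, then exposed to compounds for 16 hr at 37 C. Viability was read as CellTiter-Glo luminescence after 30 min at room temperature.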

Test [3] in a line: qHTS assay to identify small molecule antagonists of the retinoid acid receptor (RAR) signaling pathway - cell viability counter screen (AID 1159551). Further: nearly all actives have a fitted effect of over 35% in size. Summed up: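 C3RL4 RARE-luciferase cells, 1,000/well, incubated overnight, then dosed with compound plus 1 uM retinol (final). After 6 hr at 37 C, viability read by CellTiter-Glo ATP luminescence following 30 min at room temperature.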

Test [4] can be described thus: qHTS assay to identify small molecule antagonists of the retinoic acid receptor (RAR) signaling pathway (AID 1159552; further: nearly all actives have a fitted effect of over 50% in size). The method in brief: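 RARE-luc C3RL4 cells; cpds + 1 uM (final) retinol, 6 hr, 37 C/5% CO2; luciferase reagent, 30 min RT, luminescence readout. Inhibitors of retinol-driven signal scored.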
Test [5] is described as follows: qHTS assay to identify small molecule agonists of the retinoic acid receptor (RAR) signaling pathway (AID 1159553). Summed up: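 C3RL4 RARE-luciferase cells were seeded at 1,000/well and grown overnight at 37 C, then exposed to compounds for 6 hr at 37 C, 5% CO2. Luciferase reagent was added and luminescence was read after 30 min at room temperature.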
Test [6] can be described thus: qHTS assay to identify small molecule antagonists of the estrogen related receptor (ERR) signaling pathway from Tox21 library - cell viability counter screen (AID 1224834). Further: nearly all actives have a fitted effect of over 30% in size. Further: potency means the concentration at half of the fitted maximal effect. The method in brief: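 ERR reporter cells, 2,000 per well, rested 6 h, then exposed to compound in DMSO for 17.5 hours at 37 C. Viability read as fluorescence after 30 min with CellTiter-Fluor.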

The target in test [7] is Luciferin 4-monooxygenase (Photinus pyralis) (UniProt P08659). As to the kind of experiment: qHTS assay to identify small molecule inhibitors of firefly luciferase (AID 1224835). Further: nearly all actives have a fitted effect of over 25% in size. Further: potency means the concentration at half of the fitted maximal effect. Summed up:
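Biochemical qHTS: compounds run as interplate titrations against purified firefly enzyme, with D-luciferin and ATP each at its KM concentration. Light output recorded by CCD imaging.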

Test [8] can be described thus: qHTS assay to identify small molecule agonists of the constitutive androstane receptor (CAR) signaling pathway - cell viability counter screen (AID 1224836). Further: series mostly up to about 92 µM; nearly all actives have a fitted effect of over 45% in size. Summed up:
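HepG2 cells stably carrying hCAR and a CYP2B6-2.2kb reporter were plated 4 h, then given compounds at 15 concentrations plus PK11195 (final 0.75 uM). After 23 h at 37 C, viability was read by CellTiter-Fluor fluorescence.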

Test [9] is described as follows: qHTS assay to identify small molecule antagonists of the constitutive androstane receptor (CAR) signaling pathway - cell viability counter screen (AID 1224837). Further: series mostly up to about 92 µM; nearly all actives have a fitted effect of over 45% in size. The method in brief:
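HepG2 cells stably carrying hCAR and CYP2B6-2.2kb reporter, stimulated with 50 nM CITCO and compounds at 15 concentrations for 23 h at 37 C. Viability measured by CellTiter-Fluor fluorescence.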

Test [10] can be described thus: qHTS assay to identify small molecule antagonists of the estrogen related receptor signaling pathway with the pleiotropic PPARgamma coactivator (PGC) from Tox21 10K library - cell viability counter screen (AID 1224840; active means well fitted cell-killing curve with a large enough effect in the repeat runs, not every such curve was filed as active; further: nearly all actives have a fitted effect of over 40% in size). The method in brief: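 PGC/ERR cells (2,000/well) plated 6 h, then compound-treated for 17.5 h at 37 C. Viability measured by CellTiter-Fluor fluorescence after 30 min at 37 C, multiplexed with the pathway assay.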

Test [11] can be described thus: qHTS assay to identify small molecule agonists of the estrogen related receptor signaling pathway with the pleiotropic PPARgamma coactivator (PGC) from Tox21 10K library (AID 1224842). Further: nearly all actives have a fitted effect of over 15% in size. The method in brief:
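PGC/ERR reporter cell line, 2,000 cells per well, incubated 6 h at 37 C before 23 nL compound in DMSO was added. After 18 h at 37 C, One-Glo luminescence read following 30 min at room temperature.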

Test [12] has as its target Thyrotropin receptor (Homo sapiens) (UniProt P16473). Put plainly: qHTS assay to identify small molecule agonists of the thyroid stimulating hormone receptor (TSHR) signaling pathway (AID 1224843; calls by dose curve; further: nearly all actives have a fitted effect of over 45% in size). Summed up: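 TSHR-HEK293 cells in agonist mode, 30 min room-temperature step, then cAMP measured by competitive HTRF (cAMP-d2 with anti-cAMP cryptate) after 1 h at room temperature. Tested at 15 concentrations in triplicate.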

In test [13] the target is Nuclear receptor subfamily 1 group I member 3 (Homo sapiens) (UniProt Q14994). Put plainly: qHTS assay to identify small molecule antagonists of the constitutive androstane receptor (CAR) signaling pathway (AID 1224838). Further: nearly all actives have a fitted effect of over 40% in size. The method in brief:
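HepG2 cells stably carrying hCAR and a CYP2B6-2.2kb luciferase reporter, seeded 4 hrs before compound (15 concentrations). Stimulated with 50 nM CITCO for 24 hr at 37 C. ONE-Glo luminescence read after 30 min at room temperature.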

The target is the same in test [14]. As to the kind of experiment: qHTS assay to identify small molecule agonists of the constitutive androstane receptor (CAR) signaling pathway (AID 1224839). Further: nearly all actives have a fitted effect of over 15% in size. Further: potency means the concentration at half of the fitted maximal effect. The method in brief: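 HepG2 cells stably expressing hCAR and a CYP2B6-2.2kb luciferase reporter were treated with compounds at 15 concentrations plus 0.75 uM PK11195 (final) for 24 h at 37 C; luminescence was read after ONE-Glo addition.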

Nuclear receptor subfamily 1 group I member 3 (Homo sapiens), sequence (Q14994 whole entry, looked up): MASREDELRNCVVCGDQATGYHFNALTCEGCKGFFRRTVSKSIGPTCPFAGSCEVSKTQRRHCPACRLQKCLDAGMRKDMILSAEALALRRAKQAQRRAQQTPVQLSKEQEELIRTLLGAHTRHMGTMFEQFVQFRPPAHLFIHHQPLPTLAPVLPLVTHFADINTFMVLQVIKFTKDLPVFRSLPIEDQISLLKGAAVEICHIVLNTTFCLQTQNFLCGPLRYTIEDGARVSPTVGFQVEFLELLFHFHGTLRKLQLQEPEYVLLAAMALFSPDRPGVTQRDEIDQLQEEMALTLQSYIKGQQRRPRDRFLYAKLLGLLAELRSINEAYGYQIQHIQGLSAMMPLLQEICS
Retinoic acid receptor RXR-alpha (Homo sapiens), sequence (P19793 whole entry, looked up): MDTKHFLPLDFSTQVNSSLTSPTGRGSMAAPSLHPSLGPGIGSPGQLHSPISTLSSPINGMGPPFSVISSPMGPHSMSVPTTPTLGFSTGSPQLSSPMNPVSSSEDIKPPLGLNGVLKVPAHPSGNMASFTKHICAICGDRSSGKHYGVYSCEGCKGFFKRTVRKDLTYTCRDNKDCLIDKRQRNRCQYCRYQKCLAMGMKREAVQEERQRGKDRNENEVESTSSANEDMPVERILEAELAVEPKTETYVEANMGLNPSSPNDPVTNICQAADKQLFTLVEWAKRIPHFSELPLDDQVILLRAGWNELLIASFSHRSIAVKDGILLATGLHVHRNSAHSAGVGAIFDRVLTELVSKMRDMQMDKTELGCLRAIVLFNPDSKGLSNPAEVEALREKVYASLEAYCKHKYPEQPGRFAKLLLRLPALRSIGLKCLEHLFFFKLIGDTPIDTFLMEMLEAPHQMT
Luciferin 4-monooxygenase (Photinus pyralis), sequence (P08659 whole entry, looked up): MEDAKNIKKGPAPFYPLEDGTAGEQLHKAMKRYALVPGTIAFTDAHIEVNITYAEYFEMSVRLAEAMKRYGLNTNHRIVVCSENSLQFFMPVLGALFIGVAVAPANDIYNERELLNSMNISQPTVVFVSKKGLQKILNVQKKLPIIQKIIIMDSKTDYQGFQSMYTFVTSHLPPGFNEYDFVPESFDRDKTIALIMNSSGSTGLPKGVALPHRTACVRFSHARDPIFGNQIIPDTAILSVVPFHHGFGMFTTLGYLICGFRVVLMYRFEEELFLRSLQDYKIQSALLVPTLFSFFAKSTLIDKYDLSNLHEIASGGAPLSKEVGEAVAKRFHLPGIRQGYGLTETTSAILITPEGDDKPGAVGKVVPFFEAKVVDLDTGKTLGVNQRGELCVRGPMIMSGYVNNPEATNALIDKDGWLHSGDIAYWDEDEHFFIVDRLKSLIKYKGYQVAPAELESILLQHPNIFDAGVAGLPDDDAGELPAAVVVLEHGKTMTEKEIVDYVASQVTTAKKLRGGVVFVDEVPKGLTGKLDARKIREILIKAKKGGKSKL
Thyrotropin receptor (Homo sapiens), sequence (P16473 whole entry, looked up): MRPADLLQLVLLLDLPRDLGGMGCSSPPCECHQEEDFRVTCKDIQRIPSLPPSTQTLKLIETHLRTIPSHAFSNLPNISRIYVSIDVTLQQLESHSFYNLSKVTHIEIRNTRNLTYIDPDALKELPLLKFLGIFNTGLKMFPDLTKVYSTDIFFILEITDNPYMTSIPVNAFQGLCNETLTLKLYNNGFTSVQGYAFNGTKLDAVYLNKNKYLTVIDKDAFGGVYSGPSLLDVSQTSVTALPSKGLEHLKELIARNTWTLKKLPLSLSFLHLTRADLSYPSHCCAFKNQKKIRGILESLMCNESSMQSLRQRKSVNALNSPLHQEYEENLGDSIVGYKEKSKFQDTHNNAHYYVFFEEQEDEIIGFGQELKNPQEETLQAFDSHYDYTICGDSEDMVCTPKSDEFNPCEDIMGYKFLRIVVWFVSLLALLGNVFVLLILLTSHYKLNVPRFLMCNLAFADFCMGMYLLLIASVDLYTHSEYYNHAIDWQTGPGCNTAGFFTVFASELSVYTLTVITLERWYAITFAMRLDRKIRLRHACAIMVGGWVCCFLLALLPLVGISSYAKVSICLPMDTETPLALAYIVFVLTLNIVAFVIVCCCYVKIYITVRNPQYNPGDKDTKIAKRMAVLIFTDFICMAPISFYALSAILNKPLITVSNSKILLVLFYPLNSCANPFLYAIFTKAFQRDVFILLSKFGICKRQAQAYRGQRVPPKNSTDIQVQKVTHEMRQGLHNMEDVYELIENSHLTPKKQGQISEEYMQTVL

As to `[N-]=[N+]=CC(=O)OC[C@H](N)C(=O)O`, the Potency entry in [1], in test [4], in [5], in test [6], in test [7] and in test [8] was “inactive” in each case. Further, the Potency result in test [9], in test [10], in test [11] and in test [12] was “inactive” each time. Moreover, the outcome in [2] and in test [3] was inactive.
Regarding `CN(C)C(=O)Nc1cccc(C(F)(F)F)c1`, the Potency result in test [1], in [4], in test [5], in test [6], in test [7] and in test [8] was “inactive” throughout. For the same compound, the Potency result in [9], in [13], in test [14], in test [10] and in [12] was “inactive” throughout. Besides, the outcome in test [2] and in test [3] was inactive.
For the compound `Cc1cccc(N)c1C`, the Potency in test [1] was 11.4 µM (active) and inactive; in test [14] it was “inactive and 61.1 µM (active)”. The call in [2] and in [3] was inactive. For the same compound, the Potency entry in test [4], in test [5], in test [6], in [7], in [8] and in test [9] was “inactive” in each case. The Potency entry in [13], in [10] and in test [12] was “inactive” throughout.
Turning to `Nc1cc(Cl)cc(Cl)c1`, the Potency entry in test [1], in test [4], in [5], in test [6], in [7] and in test [8] was “inactive” each time. The Potency result in [9], in test [13], in test [14], in test [10] and in test [12] was “inactive” in each case. The result in [2] and in test [3] was inactive.
Regarding `O=[N+]([O-])c1ccc(Cl)c(Cl)c1`, the Potency result in [1], in test [4], in test [5], in test [6], in [7] and in [8] was “inactive” each time. Further, the Potency result in test [9], in test [13], in test [14], in test [10], in test [11] and in [12] was “inactive” in each case. Moreover, the call in test [2] and in test [3] was inactive.
In the case of `N#CN=C(N)N`, the Potency entry in test [1], in test [4], in [5], in test [6], in test [7] and in test [8] was “inactive” each time. In addition, the Potency result in [9], in test [13], in [14], in [10] and in test [12] was “inactive” each time. Further, the result in [2] and in test [3] was inactive.
For the compound `O=C(O)c1cc(Oc2ccc(C(F)(F)F)cc2Cl)ccc1[N+](=O)[O-]`, the Potency entry in test [1], in test [4], in test [5], in [6], in test [7] and in test [8] was “inactive” each time. The Potency result in [9], in [10] and in test [11] was “inactive” throughout. The compound was classed as inactive in [2] and in [3].
As for `Cc1ccc(O)c(C)c1`, the Potency entry in test [1], in test [4], in test [5], in [6], in test [7] and in test [8] was “inactive” each time. Further, the Potency entry in [9], in test [10] and in test [11] was “inactive” throughout. Besides, the call in test [2] and in test [3] was inactive.
For the compound `CCCCCCCCCCCCCCCCCC(=O)O`, the Potency entry in test [1], in test [4], in test [5], in test [6], in [8] and in [9] was “inactive” throughout. Also, in test [10], the Potency entry was “inactive”. Also, the compound was called inactive in test [2] and in [3]. Also, the Potency in test [7] is 70.5 µM (active) and inactive.
Turning to `Nc1ncc([N+](=O)[O-])s1`, the Potency entry in test [1], in test [4], in test [5], in test [7], in [8] and in [9] was “inactive” throughout. Moreover, the Potency entry in test [10] and in test [11] was “inactive” each time. Further, the outcome in test [2] and in [3] was inactive. In addition, the Potency in [6] is 49 µM (active) and inactive.
